PubChem BioAssay (EPA / NIEHS)
Active and inactive are the calls of the source. The calls were made as follows: active = hit-call score of the fitted dose curve at least 0.9, where 1 is the maximum; inactive = score below 0.9.

Key:
[1] = read-out: Thrombomodulin, THBD (gene 7056); test: BSK_CASM3C_Thrombomodulin: BioMAP Diversity Plus: CASM3C Assay for Thrombomodulin Biomarker Activity (AID 2283051); conditions: primary human coronary artery smooth muscle cells; actives raise or lower the signal;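 also: thrombomodulin protein level measured by ELISA 24 h after dosing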
[2] = read-out: Tissue Factor, F3 (gene 2152); test: BSK_CASM3C_TissueFactor: BioMAP Diversity Plus: CASM3C Assay for Tissue Factor Biomarker Activity (AID 2283052); conditions: primary human coronary artery smooth muscle cells; actives raise or lower the signal;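 also: cell surface tissue factor protein level read by ELISA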
[3] = read-out: Interferon-gamma inducible Protein 10 (IP10), CXCL10 (gene 3627); test: BSK_hDFCGF_IP10: BioMAP Diversity Plus: hDFCGF Assay for Interferon-gamma inducible Protein 10 (IP10) Biomarker Activity (AID 2283053); conditions: primary human foreskin fibroblasts; actives raise or lower the signal
Method in brief: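 IP-10 levels, quantified by ELISA, are taken from human foreskin fibroblast cultures 24 h after chemical treatment, with DMSO serving as negative control and baseline for bidirectional analysis.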

[4] = read-out: Urokinase-type plasminogen activator receptor (uPAR), PLAUR (gene 5329); test: BSK_CASM3C_uPAR: BioMAP Diversity Plus: CASM3C Assay for Urokinase-type plasminogen activator receptor (uPAR) Biomarker Activity (AID 2283054); conditions: primary human coronary artery smooth muscle cells; actives raise or lower the signal;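 also: cell-surface uPAR protein level quantified by ELISA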
[5] = read-out: Vascular cell adhesion molecule 1 (VCAM1), VCAM1 (gene 7412); test: BSK_CASM3C_VCAM1: BioMAP Diversity Plus: CASM3C Assay for Vascular cell adhesion molecule 1 (VCAM1) Biomarker Activity (AID 2283055); conditions: primary human coronary artery smooth muscle cells; actives raise or lower the signal;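 also: VCAM-1 protein level quantified by ELISA on the cells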
[6] = read-out: Collagen III, COL3A1 (gene 1281); test: BSK_hDFCGF_CollagenIII: BioMAP Diversity Plus: hDFCGF Assay for Collagen III Biomarker Activity (AID 2283056); conditions: primary human foreskin fibroblasts; actives raise or lower the signal
Method in brief: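 Cells: human foreskin fibroblasts, primary. Dosing followed by 24 h incubation, then ELISA for collagen III. Both increases and decreases scored relative to DMSO.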

[7] = read-out: Epidermal growth factor receptor (EGFR), EGFR (gene 1956); test: BSK_hDFCGF_EGFR: BioMAP Diversity Plus: hDFCGF Assay for Epidermal growth factor receptor (EGFR) Biomarker Activity (AID 2283057); conditions: primary human foreskin fibroblasts; actives raise or lower the signal
Method in brief: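 Measured by ELISA: EGFR levels on primary human foreskin fibroblasts 24 h after chemical treatment, analysed relative to DMSO with bidirectional fitting.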

[8] = read-out: Interleukin-8 (IL8), CXCL8 (gene 3576); test: BSK_hDFCGF_IL8: BioMAP Diversity Plus: hDFCGF Assay for Interleukin-8 (IL8) Biomarker Activity (AID 2283058); conditions: primary human foreskin fibroblasts; actives raise or lower the signal
Method in brief: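 IL-8 levels from compound-treated primary human fibroblasts were read by ELISA at 24 h, with DMSO serving as baseline for bidirectional fitting.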

[9] = read-out: Macrophage colony-stimulating factor (MCSF), CSF1 (gene 1435); test: BSK_hDFCGF_MCSF: BioMAP Diversity Plus: hDFCGF Assay for Macrophage colony-stimulating factor (MCSF) Biomarker Activity (AID 2283060); conditions: primary human foreskin fibroblasts; actives raise or lower the signal
Method in brief: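 M-CSF levels, determined by ELISA, are taken at 24 h after dosing human skin fibroblasts. Responses in either direction are fitted with DMSO serving as the baseline.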

[10] = BSK_hDFCGF_SRB: Viability Assessment in the BioMAP Diversity Plus: hDFCGF Assay (AID 2283061); conditions: primary human foreskin fibroblasts;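 also: cells exposed to compound for 24 h before the read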
Method in brief: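 Cells were dosed with test chemical, cultured 24 h, fixed with 10% TCA, then stained with 0.1% SRB and read at 560 nm. The fibroblasts were human foreskin primary cells, and DMSO served as baseline.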

[11] = read-out: TIMP metallopeptidase inhibitor 1 (TIMP1), TIMP1 (gene 7076); test: BSK_hDFCGF_TIMP1: BioMAP Diversity Plus: hDFCGF Assay for TIMP metallopeptidase inhibitor 1 (TIMP1) Biomarker Activity (AID 2283062); conditions: primary human foreskin fibroblasts; actives raise or lower the signal
Method in brief: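 Fibroblasts from human foreskin are treated with test chemical and harvested at 24 h. TIMP-1 is quantified by ELISA, and gain or loss of signal is scored against DMSO.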

[12] = read-out: Monokine induced gamma interferon (MIG), CXCL9 (gene 4283); test: BSK_hDFCGF_MIG: BioMAP Diversity Plus: hDFCGF Assay for Monokine induced gamma interferon (MIG) Biomarker Activity (AID 2283063); conditions: primary human foreskin fibroblasts; actives raise or lower the signal
Method in brief: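 MIG signal, determined by ELISA, reflects 24 h chemical exposure of human skin primary fibroblasts. DMSO serves as negative control and baseline.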

[13] = read-out: Matrix Metallopeptidase 1 (MMP1), MMP1 (gene 4312); test: BSK_hDFCGF_MMP1: BioMAP Diversity Plus: hDFCGF Assay for Matrix Metallopeptidase 1 (MMP1) Biomarker Activity (AID 2283064); conditions: primary human foreskin fibroblasts; actives raise or lower the signal
Method in brief: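 Primary human foreskin fibroblasts in the hDFCGF system were dosed with test chemical, and MMP1 was measured by ELISA 24 h later. Values come from bidirectional curve fitting against the DMSO baseline.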

[14] = read-out: Vascular cell adhesion molecule 1 (VCAM1), VCAM1 (gene 7412); test: BSK_hDFCGF_VCAM1: BioMAP Diversity Plus: hDFCGF Assay for Vascular cell adhesion molecule 1 (VCAM1) Biomarker Activity (AID 2283065); conditions: primary human foreskin fibroblasts; actives raise or lower the signal;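 as to AC50: VCAM-1 protein level quantified by ELISA after 24 h chemical exposure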
Method in brief: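 Cells are dosed, cultured for 24 h, then VCAM-1 is quantified by ELISA; signal increases and decreases are both fitted relative to DMSO.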

[15] = read-out: Plasminogen activator inhibitor-1 (PAI1), SERPINE1 (gene 5054); test: BSK_hDFCGF_PAI1: BioMAP Diversity Plus: hDFCGF Assay for Plasminogen activator inhibitor-1 (PAI1) Biomarker Activity (AID 2283066); conditions: primary human foreskin fibroblasts; actives raise or lower the signal
Method in brief: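 PAI-1 levels, determined by ELISA, served as the endpoint in human foreskin fibroblast cultures exposed to compound for 24 h, with DMSO as baseline.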

[16] = read-out: Intercellular Adhesion Molecule 1 (ICAM1), ICAM1 (gene 3383); test: BSK_KF3CT_ICAM1: BioMAP Diversity Plus: KF3CT Assay for Intercellular Adhesion Molecule 1 (ICAM1) Biomarker Activity (AID 2283067); conditions: primary human keratinocytes with fibroblasts; actives raise or lower the signal
Method in brief: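 Dose the keratinocyte/fibroblast co-culture, wait 24 h, measure ICAM-1 by ELISA, then fit increases or decreases against DMSO. Cytotoxicity is checked in parallel cultures by SRB total-protein staining.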

[17] = read-out: Interferon-gamma inducible Protein 10 (IP10), CXCL10 (gene 3627); test: BSK_KF3CT_IP10: BioMAP Diversity Plus: KF3CT Assay for Interferon-gamma inducible Protein 10 (IP10) Biomarker Activity (AID 2283068); conditions: primary human keratinocytes with fibroblasts; actives raise or lower the signal
Method in brief: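 Human keratinocyte plus foreskin fibroblast primary co-culture exposed to test chemical for 24 h; IP-10 measured by ELISA. Concentration-response fitted bidirectionally against DMSO control as baseline.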

[18] = BSK_KF3CT_SRB: Viability Assessment in the BioMAP Diversity Plus: KF3CT Assay (AID 2283069); conditions: primary human keratinocytes with fibroblasts;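 also: total protein by sulforhodamine B staining as a cytotoxicity measure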
Method in brief: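 Human primary keratinocyte plus foreskin fibroblast co-culture exposed to chemicals for 24 h. Total protein measured by 0.1% sulforhodamine B staining after 10% TCA fixation, read at 560 nm; bidirectional fitting versus DMSO baseline.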

[19] = read-out: Interleukin-1 alpha (IL1a), IL1A (gene 3552); test: BSK_KF3CT_IL1a: BioMAP Diversity Plus: KF3CT Assay for Interleukin-1 alpha (IL1a) Biomarker Activity (AID 2283070); conditions: primary human keratinocytes with fibroblasts; actives raise or lower the signal
Method in brief: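 Human keratinocyte plus foreskin fibroblast primary co-culture, sampled 24 h after chemical dosing. IL-1a measured by ELISA; responses fitted bidirectionally against DMSO baseline (negative control), so gain or loss of signal both count.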

Measured: AC50

CN(c1nccc(=O)[nH]1)C1CCN(c2nc3ccccc3n2Cc2ccc(F)cc2)CC1
inactive: all assays above

CSCCC=O
inactive: all assays above

Oc1c(Cl)cc(Cl)c(Cl)c1Cc1c(O)c(Cl)cc(Cl)c1Cl
active: [2] 1.73 µM | [3] 2.82 µM | [4] 1.97 µM | [5] 9.96 µM | [6] 4.93 µM | [8] 3.96 µM | [9] 1.58 µM | [10] 5.15 µM | [11] 1.94 µM | [12] 3.45 µM | [13] 3.28 µM | [14] 2.22 µM | [15] 0.338 µM | [16] 3.14 µM | [17] 2.4 µM | [18] 5.15 µM | [19] 1.83 µM
inactive: [1] | [7]

COc1ccc(OC)c(N=Nc2c(O)ccc3ccccc23)c1
active: [3] 3.71 µM | [5] 20 µM | [6] 1.92 µM | [9] 5.74 µM | [10] 8.26 µM | [11] 4.02 µM | [12] 1.93 µM | [13] 14.2 µM | [14] 1.42 µM | [19] 8.38 µM
inactive: [1] | [2] | [4] | [7] | [8] | [15] | [16] | [17] | [18]

c1ccc(CCc2ccccc2)cc1
inactive: [1] | [7] | [8] | [12] | [16]
active: [2] 20 µM | [3] 34.1 µM | [4] 31.9 µM | [5] 37.6 µM | [6] 36.1 µM | [9] 30.5 µM | [10] 30.3 µM | [11] 36.6 µM | [13] 36.7 µM | [14] 30.9 µM | [15] 31.1 µM | [17] 30 µM | [18] 28.5 µM | [19] 25.2 µM

COc1ccc(CCN2CCC(Nc3nc4ccccc4n3Cc3ccc(F)cc3)CC2)cc1
active: [6] 5 µM | [9] 7.49 µM | [11] 6.47 µM | [15] 7.58 µM
inactive: all other assays above
